The structures appear in SMILES notation. Among all 16,000 compounds or so, about 130 (0.81%) were called active. For the sample, actives were picked, then their nearest neighbours and some compounds at random. A number with no mark means an inactive call. No stated cut-off is given here; in the data, active means inhibition above about 75%; inactive means the rest.

Data on 103 compounds can be found in PubChem BioAssay AID1792 (The Scripps Research Institute Molecular Screening Center, 2009).

NADPH oxidase 1 (Homo sapiens), sequence (Q9Y5S8 whole entry, looked up): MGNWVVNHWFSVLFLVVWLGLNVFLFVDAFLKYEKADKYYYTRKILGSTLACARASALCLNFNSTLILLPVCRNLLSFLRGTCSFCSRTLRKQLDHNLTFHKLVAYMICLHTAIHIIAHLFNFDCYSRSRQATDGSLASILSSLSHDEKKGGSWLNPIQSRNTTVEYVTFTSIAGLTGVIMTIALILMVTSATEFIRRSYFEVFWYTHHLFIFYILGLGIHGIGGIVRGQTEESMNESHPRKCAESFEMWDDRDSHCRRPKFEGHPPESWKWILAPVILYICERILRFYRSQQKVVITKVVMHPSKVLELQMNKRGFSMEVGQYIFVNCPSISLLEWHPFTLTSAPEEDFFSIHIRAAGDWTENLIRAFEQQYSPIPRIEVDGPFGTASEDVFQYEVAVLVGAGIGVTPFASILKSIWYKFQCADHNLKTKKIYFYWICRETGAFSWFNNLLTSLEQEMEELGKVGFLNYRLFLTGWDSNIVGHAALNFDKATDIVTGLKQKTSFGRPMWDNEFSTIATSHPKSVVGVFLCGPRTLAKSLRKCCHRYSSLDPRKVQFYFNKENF

This assay addresses NADPH oxidase 1 (Homo sapiens) (UniProt Q9Y5S8). Nature of the assay: blocks human NADPH oxidase 1 activity (AID 1792). Particulars: HT29 cells, luminol chemiluminescence ROS; at 6.7 µM; hits give high values.
Take `FC(F)(F)c1ccc(/C=N/Nc2nccc(C(F)(F)F)n2)cc1`: the inhibition was -24.2%.
For `CN1CCCCC(C2=C(Cl)C(=O)CCC2)C1=O` (stereo not drawn) the value was -2.08%.
For `Cn1nnnc1SCC(=O)Nc1ccc(OC(F)(F)F)cc1` the value was 12%.
For `CC1=NCCNC(C)=C1N1CCOCC1` the value was -21.2%; for `O=C(CSC(=S)N1CCCCC1)c1c(F)cccc1F`, 16%; for `COc1ccc(S(=O)c2ccccc2C(=O)O)c(C(=O)O)c1` (stereo not drawn), -11.3%.
Consider `CC(C)n1c(SCC(=O)c2cccc([N+](=O)[O-])c2)nc2cc(C(F)(F)F)ccc21`, for which the inhibition is 4.76%.
On to `NS(=O)(=O)c1cc(C(F)(F)F)cc(C(F)(F)F)c1`, for which the inhibition is -30.4%.
As for `NNC(=O)CC1C(=O)NCCN1Cc1c(Cl)cccc1Cl` (stereo not drawn), the figure is 14.9%; as for `Cc1ccc(CC(=O)c2cccnc2)cc1`, 13.9%.
For `COc1ccc(-c2nnc(SCC(O)C(F)(F)F)n2-c2cccc(OC)c2)cc1` (stereo not drawn) the value was -65.7%.
As for `O=S(=O)(Oc1ncccc1C(F)(F)F)c1cccc(F)c1`, the inhibition is -33.3%.
As for `Cc1oc(-c2ccc(Cl)cc2)cc1C(=O)N1CCOCC1`, the figure is 4.54%; as for `CCOC1=NC(C(F)(F)F)(C(F)(F)F)N=C(N2CCOCC2)O1`, -12.7%; as for `CCOC(=O)O/N=C(\N)c1ccc(Cl)cc1`, 26%.
As for `O=C(O)c1cc(=O)[nH]c2c(Cl)cc(Cl)cc12`, the figure is -17.9%; as for `CCOC(=O)c1c[nH]n2c(=O)c3c(nc12)CCC3`, -13%.
For `O=S(=O)(c1ccc2c(c1)OCCO2)N1CCN(c2ccc(C(F)(F)F)cn2)CC1` the value was -13.2%; for `O=C1CCC(=O)N(c2ccccc2)N1`, 5.82%; for `O=C(NNc1ccc(C(F)(F)F)cn1)c1ccccc1Cl`, 40.9%.
In the case of `CC(=O)NC(Cc1c[nH]c2ccccc12)C(=O)O` (stereo not drawn), the inhibition is -15.3%.
With `CS(=O)(=NC(=O)c1cc2ccccc2o1)c1ccc(Cl)cc1` (stereo not drawn), the inhibition is 3.12%.
In the case of `COc1ccc(NC(=S)Nc2ccc(OC)cc2)cc1`, the inhibition was 3.7%.
With `Cc1nn(C)c(C)c1Sc1nccc(-c2cccnc2)n1`, the inhibition was 17.5%.
In the case of `N/C(=N\OS(=O)(=O)c1ccc(C(F)(F)F)cc1)C1CSCCS1` (stereo not drawn), the inhibition is -14.1%.
Take `N#CCCN(CCc1ccccn1)S(=O)(=O)c1ccc2c(c1)CCO2`: the inhibition is 35.1%.
Take `CC(C)(C)OC(=O)n1ccc2cc(Br)ccc21`: the inhibition was -51.3%.
Regarding `NNC(=O)c1csc(COc2ccc(C3SCCS3)cc2)n1`, the inhibition is 4.76%.
As for `COc1ccccc1C1CCN(c2ccc([N+](=O)[O-])cn2)CC1`, the figure is 18%.
Turning to `O=C(c1ccc(C#Cc2ccccc2)o1)N1CCCCC1`, the inhibition is -23.7%.
As for `CCCCNc1nc(N)ns1`, the figure is -43%.
As for `N#Cc1cccnc1NNC(=O)Nc1ccc(OCc2ccccc2)cc1`, the figure is 61.8%; as for `CC(=O)N1CCc2cc(NC(=S)Nc3ccccc3Cl)ccc21`, 11.8%; as for `N/C(CC(=O)Nc1ccc(F)c(Cl)c1)=N\O`, 8.11%.
For `CCOC(=O)NC(=O)/C(=C/NCc1cccs1)C(=O)OCC` the value was -20.5%.
Take `CN(NS(=O)(=O)CS(C)(=O)=O)c1ncccc1[N+](=O)[O-]`: the inhibition was -4.72%.
For the compound `Cc1nnsc1C(=O)N/N=C/c1ccccc1Cl`, the inhibition was 26.6%.
For `Cc1c(S(=O)(=O)c2ccc(Cl)cc2)csc1C(=O)Nc1ccc2c(c1)OCCO2` the value was -34.3%; for `O=S(=O)(Oc1ccc(C2SCCS2)cc1)c1ccc(Br)cc1`, 10.3%.
As for `Cc1oc(-c2ccc(Cl)cc2)cc1C(=O)O/N=C(\N)Cc1nc2cccnc2n1C1CC1`, the figure is 86.4% (active); as for `O=C(CNC(=O)c1ccccc1F)c1ccc(Br)cc1`, -16.2%; as for `N#CNC(N)=Nc1cc(Cl)ccc1Cl`, -53.6%.
As for `O=C(Oc1ccccc1N1CCCCC1)c1sc2ccccc2c1Cl`, the figure is 85.7% (active); as for `O=C(NCc1ccc2c(c1)OCO2)c1cccc2c1OCCCO2`, -22.4%; as for `CC1(C)C=Cc2cc(-c3noc(-c4ccccc4)n3)ccc2O1`, -38.9%.
Regarding `Cc1c(CC(=O)Oc2ccc([N+](=O)[O-])cc2)sc2ccc(Cl)cc12`, the inhibition is 15.6%.
Regarding `COc1ccc(Cc2nnc(SC)[nH]c2=O)cc1`, the inhibition is -41.8%.
For `Cc1nc(-n2cccc2)sc1C(=O)N/N=C/c1ccccc1Cl` the value was 6.52%; for `Nc1[nH]c(=O)nc2nc[nH]c12`, 10.8%; for `COc1c(/C(N)=N/O)cc(C)c2c1CCC2`, 8.11%.
Turning to `CCOC(=O)/C(C#N)=C/N/S(C)=N/N=C/c1ccc(N(C)C)cc1` (stereo not drawn), the inhibition was 3.26%.
On to `COc1ccc(NC(NC(=O)c2ccc(OC)cc2)(C(F)(F)F)C(F)(F)F)cc1`, for which the inhibition was -26.1%.
For the compound `Nc1c(-c2nnc(SCC(=O)c3ccccc3)o2)cnn1-c1ccccc1`, the inhibition was 26.2%.
As for `Cn1cnnc1SCC(=O)Nc1cc(C(F)(F)F)cc(C(F)(F)F)c1`, the figure is -26.6%; as for `COc1ccc(/C=N/N2CCC(=O)Nc3ccccc32)c(OC)c1`, -3%; as for `Cc1nn(-c2ccccc2)nc1C(=O)Nc1nnc(C2CC2)s1`, -13.2%.
For `Oc1c(Cl)c(Cl)c(Cl)c2ccccc12` the value was -9.97%; for `O=C(O)CC1(CC(=O)NCc2ccco2)CCCCC1`, -9.49%; for `Cc1ccc2oc(-c3cccs3)nc2c1`, -69.6%.
For `Cc1cc(C(=O)NCCNS(=O)(=O)c2ccc(Cl)cc2)c(C)o1` the value was 2.68%; for `COC(=O)c1cc(OC)c(OC)cc1NS(=O)(=O)c1ccsc1C(=O)OC`, -24.8%; for `CC1(C)CC(=O)c2c(NCc3ccco3)sc(C#N)c2C1`, -14.6%.
Regarding `Fc1ccc(NC(=S)N2CCN=C2Nc2ccc(F)cc2)cc1`, the inhibition is -49.7%.
As for `O=C1c2ccccc2O[C@@H](c2ccccc2)[C@@H]1NC1CCCCC1`, the inhibition is -19.7%.
As for `CCCCc1ccc(S(N)(=O)=O)cc1`, the figure is -14.9%; as for `N#CC(C#N)=C/C=C(/Sc1nc2cc(Cl)ccc2s1)c1ccc(Cl)cc1`, -27.8%; as for `O=C1NCCN1CCNS(=O)(=O)c1cc(Cl)sc1Cl`, 14.5%.
On to `N#Cc1nccnc1N1CCN(C(=O)c2ccccc2)CC1`, for which the inhibition was -2.33%.
For `N#C/C(=C\c1sccc1Oc1ccccc1)S(=O)(=O)c1ccc(C(F)(F)F)cn1` the value was -16.5%; for `N#C/C(=C\N1CCc2ccccc21)S(=O)(=O)c1ccc(C(F)(F)F)cn1`, -30.5%; for `N#Cc1cn(-c2cccc(C(F)(F)F)c2)c(=O)n(Cc2ccc(Cl)cc2)c1=O`, 11.4%.
As for `COc1cc(-c2n[nH]c(=S)n2Cc2ccccc2)cc(OC)c1OC`, the figure is -31.5%; as for `CCCN(CCC)S(=O)(=O)c1ccc(C(=O)N2CC3CCC(CC3)C2)cc1`, -49.5%.
For the compound `Cc1[nH]c2ccccc2c1Sc1ccc(Cl)cc1`, the inhibition is -26.1%.
For `CCOC(=O)N1CCN(CC(O)COc2ccc(OC(F)(F)F)cc2)CC1` (stereo not drawn) the value was -47.2%; for `CC(=O)Nc1ccc(NC(=O)c2cc(C)ccc2[N+](=O)[O-])c(C)c1`, -28.7%.
On to `Cc1nc(-c2ccccc2)sc1-c1nnc(C2CC2)o1`, for which the inhibition is -8.29%.
For `O=C(O)C#Cc1cccc2ccccc12` the value was -49.7%; for `O=C(O)C1CCC1C(=O)Nc1nnc(C2CC2)s1` (stereo not drawn), 12%; for `O=C(Nc1ccccc1)N1CCN(Cc2ccccc2)CC1`, -18.5%.
For `CCOC(=O)c1cc(C)nc(Sc2ccccc2NC(=O)Nc2ccc(Cl)cc2)c1C#N` the value was 34.3%; for `CCCCOC(=O)c1ccc(-c2ccccn2)s1`, -10.4%.
On to `COC(=O)c1cccc(CSc2ncccc2C(=O)O)c1`, for which the inhibition was -48.1%.
As to `CC1(C)C2CC[C@](C)(C2)C1NC(=O)c1c(Cl)cccc1Cl` (stereo partly drawn), the inhibition was -15.2%.
`CS/C(=N/S(=O)(=O)c1c(C)noc1C)NNC(=O)Nc1ccc(Cl)cc1`: the inhibition is 20%.
For `CC1(C)c2ccccc2-n2c1cc(O)c(-c1ccccc1)c2=O`, the inhibition is -50%.
As for `Cc1ccc(CSC(=N)N)cc1`, the figure is -35.4%.
As for `N/C(=N/OC(=O)NC(=O)c1c(Cl)cccc1Cl)c1ccc(F)cc1F`, the figure is -11.4%.
For `CSc1sc(NC(=O)N2CCOCC2)c(-c2ccc(Cl)cc2)c1C#N` the value was 17.4%.
For `O=C(NCc1csc(-c2cccs2)n1)Nc1ccccc1-c1ccccc1`, the inhibition is 11.9%.
For `CC1CN=C(N(Cc2cccnc2)C(=O)Nc2ccc(Cl)c(Cl)c2)S1` (stereo not drawn) the value was 11.1%; for `OC(c1ccncc1)c1c[nH]c2ccccc12` (stereo not drawn), -46.2%.
As for `CCOC(=O)CC(=O)CSc1nnc(N)s1`, the figure is -48%.
As for `COC(=O)c1ccc(/C=C2\C(=O)Nc3ccccc32)n1-c1ccc(F)cc1`, the figure is -9.26%; as for `CSc1nsc(SC)c1C(=O)Nc1cc(C(F)(F)F)cc(C(F)(F)F)c1`, -44%; as for `FC(F)(F)c1cnc(NN=C2CCSCC2)c(Cl)c1`, -21.6%.
For `CC(C)(C)c1csc(Sc2ccc([N+](=O)[O-])cc2[N+](=O)[O-])n1`, the inhibition is -42.4%.
As for `CN(Cc1nnc(-c2ccc3ccccc3c2)o1)c1nnc(C(F)(F)F)s1`, the figure is 10.6%.
Regarding `O=c1c(-c2nc(-c3ccc(C(F)(F)F)cc3)no2)cnc2n1CCS2`, the inhibition is -4.83%.
As for `O=C1CCCCC(=O)c2ccccc2N1`, the inhibition is -36.9%.
For the compound `O=C(Nc1ccc(C(F)(F)F)cn1)c1ccc(Oc2cc(Cl)cc(Cl)c2)o1`, the inhibition is -58.2%.
For `COc1ccc2c(OC(C)=O)coc2c1` the value was -103%; for `COC(=O)c1ccccc1N(C)C(=O)c1cc(OC)c(OC)c(OC)c1`, -18%.
